This passage reports max response, Potency and outcome results from PubChem BioAssay (NCATS).

SMILES strings stand for the structures. Several values for one entry are separate records, joined by “and”; a condition that tells them apart may be missing. Equal values may be shown once. Inconclusive results are not listed. Unmarked numbers belong to inactive results. Activity calls are given as the source filed them. The call rests on the fitted dose curve; in most records, active means well fitted inhibition curve with a large enough effect; inconclusive means small, poorly fitted or top-dose-only effect; inactive means flat fitted curve, though single readings scatter.

One assay concerns CRL-7250. The assay can be described thus: Cytotoxic Profiling of Annotated Libraries Using Quantitative High-Throughput Screening (AID 1296008). Further: potency means the concentration at half of the fitted maximal effect. On max response: on the % scale 0 is the no-effect control and ±100 the full control effect. As to conditions: Five cell lines viability, CellTiter-Glo ATP luminescence, 48-72 h; max response: active compounds read low. The gist of the method:
(§1)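 Cells exposed to compounds for 48 or 72 hr at 37 degrees Celsius. Viability read as ATP-coupled luminescence with CellTiter-Glo after 10 min at room temperature.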
A general note: Cellular ATP, detected with luciferase, serves as a proxy for viable cell number.

In another assay the test system is HEK293. Described as above. As to conditions: Five cell lines viability, CellTiter-Glo ATP luminescence, 48-72 h; max response: active compounds read low. The gist of the method: as §1
In a further assay the test system is HaCat. Described as above. As to conditions: Five cell lines viability, CellTiter-Glo ATP luminescence, 48-72 h; max response: active compounds read low. The gist of the method: as §1
The test system of another assay is KB-3-1. Described as above. To be noted: Five cell lines viability, CellTiter-Glo ATP luminescence, 48-72 h; max response: active compounds read low. The gist of the method:
as §1

For the next assay, the system named is NIH3T3. Described as above. As to conditions: Five cell lines viability, CellTiter-Glo ATP luminescence, 48-72 h; max response: active compounds read low. The gist of the method:
as §1

In another assay the test system is HB3. The experiment in a line: qHTS profiling for inhibitors of Plasmodium falciparum proliferation (AID 504749).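 Further: 0% = DMSO vehicle and full inhibition = artemisinin control.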 As to conditions: P. falciparum in erythrocytes, SYBR Green DNA, 72 h; series mostly up to 28.7 µM. The gist of the method:
(§2)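 P. falciparum-infected erythrocytes (0.3% parasitemia, 2.5% hematocrit) incubated with compound 72 h at 37 C, 5% CO2. Parasite DNA detected by SYBR Green after lysis, overnight at room temperature; normalised to 0.29 uM artemisinin and DMSO.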

The subject of another assay is ICS. The assay is described as above. As to conditions: P. falciparum in erythrocytes, SYBR Green DNA, 72 h; series mostly up to 28.7 µM. The gist of the method: as §2
The next assay has as its system JCK. The assay is described as above. As to conditions: P. falciparum in erythrocytes, SYBR Green DNA, 72 h; series mostly up to 28.7 µM. The gist of the method:
as §2

The subject of another assay is N140. Described as above. To be noted: P. falciparum in erythrocytes, SYBR Green DNA, 72 h; series mostly up to 28.7 µM. The gist of the method: as §2
For a further assay, the system named is P93_24. Described as above. As to conditions: P. falciparum in erythrocytes, SYBR Green DNA, 72 h; series mostly up to 28.7 µM. The gist of the method: as §2
In the next assay the test system is P94_40. Described as above. As to conditions: P. falciparum in erythrocytes, SYBR Green DNA, 72 h; series mostly up to 28.7 µM. The gist of the method:
as §2

A further assay relates to PAD. The assay is described as above. To be noted: P. falciparum in erythrocytes, SYBR Green DNA, 72 h; series mostly up to 28.7 µM. The gist of the method:
as §2

A further assay deals with PC15. The description is as above. As to conditions: P. falciparum in erythrocytes, SYBR Green DNA, 72 h; series mostly up to 28.7 µM. The gist of the method: as §2
A further assay has as its system PC26. The assay is described as above. To be noted: P. falciparum in erythrocytes, SYBR Green DNA, 72 h; series mostly up to 28.7 µM. The gist of the method:
as §2

A further assay concerns PC49. Described as above. As to conditions: P. falciparum in erythrocytes, SYBR Green DNA, 72 h; series mostly up to 28.7 µM. The gist of the method:
as §2

For the next assay, the system named is SC27B. The description is as above. To be noted: P. falciparum in erythrocytes, SYBR Green DNA, 72 h; series mostly up to 28.7 µM. The gist of the method:
as §2

In the next assay the test system is TAB109. Described as above. As to conditions: P. falciparum in erythrocytes, SYBR Green DNA, 72 h; series mostly up to 28.7 µM. The gist of the method: as §2
For a further assay, the system named is TAB113. Described as above. To be noted: P. falciparum in erythrocytes, SYBR Green DNA, 72 h; series mostly up to 28.7 µM. The gist of the method:
as §2

A further assay concerns TAB165. Described as above. To be noted: P. falciparum in erythrocytes, SYBR Green DNA, 72 h; series mostly up to 28.7 µM. The gist of the method:
as §2

For a further assay, the system named is W2. The description is as above. To be noted: P. falciparum in erythrocytes, SYBR Green DNA, 72 h; series mostly up to 28.7 µM. The gist of the method: as §2
Further: nearly all actives have a fitted effect of over 60% in size.

As for `CC[C@]12CCCN3CCc4c(n(c5ccccc45)C(=O)C1)[C@@H]32`, the max response was 2.69% with CRL-7250 and -22.7% with HaCat. Further, the Potency with HEK293 was 7.5 µM (active).

On to `CC(C(=O)O)c1cccc(Oc2ccccc2)c1` (configuration not stated), for which the max response with CRL-7250 is -6.67%; in the assay with HEK293, -4.21%; with HaCat it was -15.2%; with KB-3-1, -5.06%; in the assay with NIH3T3, -0.596%.

Regarding `CC1(COc2ccc(CC3SC(=O)NC3=O)cc2)CCCCC1` (configuration not stated), the Potency entry in the assay with HB3, with ICS, in the assay with JCK, in the assay on N140, in the assay on P93_24 and in the assay with P94_40 was “inactive” throughout. The Potency result with PAD, in the assay on PC15, in the assay with PC26, in the assay on PC49, with SC27B and in the assay with TAB109 was “inactive” in each case. The Potency entry in the assay on TAB113, in the assay with TAB165 and with W2 was “inactive” each time. The result in the assay with CRL-7250, with HaCat and in the assay on NIH3T3 was inactive. The max response in the assay on HEK293 is 0.676%; with KB-3-1 it was -1.45%.

Take `Cc1cc(C)cc(OCC2CNC(=O)O2)c1` (configuration not stated): the Potency entry in the assay with HB3, in the assay on ICS, with JCK, in the assay on N140, in the assay with P93_24 and with P94_40 was “inactive” throughout. The Potency entry in the assay with PAD, in the assay on PC15, with PC26, in the assay on PC49, in the assay with SC27B and in the assay on TAB109 was “inactive” in each case. Besides, the Potency result with TAB113 and in the assay with TAB165 was “inactive” throughout. The max response is 2.93% in the assay on CRL-7250; 3.06% in the assay on HEK293; -13.4% with HaCat; 2.21% in the assay on KB-3-1; 0.518% with NIH3T3.

As to `CCc1oc2ccccc2c1C(=O)c1cc(I)c(O)c(I)c1`, the Potency entry with HB3, in the assay with ICS, with JCK, in the assay with N140, in the assay with P93_24 and in the assay with P94_40 was “inactive” in each case. Also, the Potency result in the assay with PAD, in the assay on PC15, in the assay on PC26, in the assay on PC49, with SC27B and with TAB109 was “inactive” in each case. For the same molecule, the Potency result in the assay on TAB113, in the assay on TAB165 and in the assay on W2 was “inactive” each time. Moreover, the max response is -2.92% in the assay with CRL-7250; -23.3% in the assay on HEK293; -7.93% in the assay on HaCat; -18.7% with KB-3-1; -1.15% in the assay with NIH3T3.

In the case of `CC(CNC1CCCCC1)OC(=O)c1ccccc1` (configuration not stated), the max response with CRL-7250 was -16.2%; in the assay on HEK293, -47.9%; in the assay with HaCat it was -18.5%; in the assay with KB-3-1 it was 3.78%; in the assay with NIH3T3 it was 0.669%.

As for `CC[C@H](c1ccc(O)cc1)[C@@H](CC)c1ccc(O)cc1`, the Potency result in the assay on HB3, with ICS, with JCK, with N140, in the assay on P93_24 and in the assay with P94_40 was “inactive” each time. The Potency result in the assay on PAD, with PC15, with PC26, with PC49, in the assay on SC27B and in the assay with TAB109 was “inactive” each time. In addition, the Potency entry in the assay on TAB113, in the assay with TAB165 and in the assay with W2 was “inactive” in each case. Further, the max response was 3.93% in the assay on CRL-7250; -17.5% in the assay on HEK293; 0.0962% in the assay on HaCat; 5.55% in the assay on KB-3-1; 4.6% in the assay on NIH3T3.

As for `O=C1[C@H](CC[C@H](O)c2ccc(F)cc2)[C@@H](c2ccc(O)cc2)N1c1ccc(F)cc1`, the max response is 1.5% in the assay with CRL-7250; -6.94% and -19.1% in the assay with HaCat; -8.72% and 5.64% in the assay with KB-3-1; -18.6% and -29.1% in the assay with NIH3T3. Also, in the assay on CRL-7250, the molecule was called inactive.

Consider `NS(=O)(=O)Cc1noc2ccccc12`, for which the Potency result with HB3, in the assay on ICS, in the assay with JCK, in the assay on N140, in the assay with P93_24 and in the assay on P94_40 was “inactive” throughout. The Potency entry in the assay with PAD, with PC15, with PC26, in the assay with PC49, with SC27B and with TAB109 was “inactive” in each case. Moreover, the Potency result in the assay with TAB113, in the assay on TAB165 and in the assay with W2 was “inactive” throughout. The max response was 0.547% in the assay with CRL-7250; -4.5% with HEK293; 1.67% with HaCat; 2.97% in the assay with KB-3-1; 0.477% with NIH3T3.

For `Cc1ccccc1OCC(O)CO` (configuration not stated), the Potency entry with HB3, with ICS, with JCK, with N140, in the assay with P93_24 and with P94_40 was “inactive” each time. In addition, the Potency entry in the assay with PAD, in the assay with PC15, in the assay with PC26, with PC49, in the assay on SC27B and in the assay on TAB109 was “inactive” in each case. The Potency entry in the assay on TAB113, with TAB165 and in the assay with W2 was “inactive” throughout. For the same molecule, the molecule was classed as inactive in the assay on CRL-7250. The max response was -6.66% in the assay on HEK293, 0.0907% with HaCat, 1.58% in the assay with KB-3-1 and -27.4% in the assay with NIH3T3.

As to `Cc1cc(-c2ccccc2)nnc1NCCN1CCOCC1`, the Potency entry in the assay with HB3, with JCK, with N140, in the assay with P93_24, in the assay on P94_40 and in the assay with PC26 was “inactive” in each case. In addition, the Potency entry in the assay on PC49, with SC27B, in the assay on TAB113 and in the assay on TAB165 was “inactive” each time. The max response is -17.2% in the assay on CRL-7250; 1.05% with HEK293; -33.8% in the assay with HaCat; -13.9% in the assay on KB-3-1; -3.42% in the assay with NIH3T3.

Consider `CC(=O)NCCCCCC(=O)O`, for which the Potency result with HB3, with ICS, in the assay on JCK, in the assay with N140, with P93_24 and in the assay on P94_40 was “inactive” each time. Also, the Potency result in the assay on PAD, in the assay with PC15, in the assay on PC49, with SC27B, in the assay with TAB109 and in the assay with TAB113 was “inactive” in each case. Also, the Potency result in the assay with TAB165 and with W2 was “inactive” throughout. Further, the max response was -1.79% in the assay with CRL-7250; 1.53% with HEK293; -2.92% with HaCat; 0.772% in the assay with KB-3-1; -7.1% in the assay on NIH3T3.

For `COc1cc(N)c(Cl)cc1C(=O)NC1CCN(Cc2ccccc2)CC1`, the Potency entry in the assay with HB3, in the assay on ICS, with JCK, in the assay with N140, in the assay on P93_24 and in the assay on P94_40 was “inactive” each time. Also, the Potency result in the assay with PAD, with PC15, in the assay with PC49, in the assay with SC27B, in the assay on TAB109 and in the assay with TAB113 was “inactive” throughout. The molecule was called inactive with CRL-7250. Further, the max response was -8.36% in the assay with HEK293, 1.83% with HaCat, 3.83% with KB-3-1 and -4.33% with NIH3T3.

For `COc1cc(C(=S)N2CCOCC2)ccc1O`, the Potency result in the assay with HB3, in the assay on ICS, with JCK, in the assay with N140, in the assay with P93_24 and with P94_40 was “inactive” in each case. The Potency entry in the assay with PAD, in the assay with PC15, in the assay on PC26, in the assay on PC49, in the assay on SC27B and in the assay on TAB109 was “inactive” each time. Further, the Potency entry in the assay on TAB165 and in the assay on W2 was “inactive” in each case. In addition, the max response in the assay on CRL-7250 is -4.16%; with HEK293, -23.8%; in the assay with HaCat, -11.5%; with KB-3-1, 12.3%; in the assay on NIH3T3, -6.82%.
